Seven compounds from PubChem BioAssay (NCI) can be followed below.

Some test systems named below: HCT-15 colon; HT29 colon; SNB-75 CNS; SNB-19 CNS; U251 CNS; PC-3 prostate; SK-MEL-5 melanoma; UACC-62 melanoma; LOX IMVI melanoma; SK-MEL-28 melanoma; SK-MEL-2 melanoma; EKVX NSCLC; SN12C renal; UO-31 renal; TK-10 renal; ACHN renal; CAKI-1 renal; A498 renal; CCRF-CEM leukemia; MOLT-4 leukemia.
Common to all, as to experiment: NCI-60 one-dose screen, 48 h (100 = growth as untreated, 0 = no growth, -100 = all killed)
What all share (settings): 10 µM unless noted

“And” between values parts separate entries of the source, which are not always exact repeats. Equal values may be shown once. Compounds without any hit were thinned out: in the full panel of roughly 83,000, 20% have a hit.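 Compound tested at a single concentration for 48 hours in 96-well plates; a percent growth value below 10 was scored as active.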 The source made the active and inactive calls.

Consider `CCCCCn1sc(=O)n(Cc2ccc(CNC(=O)C(C)c3ccc(CC(C)C)cc3)cc2)c1=O` (stereo not given), for which the growth in the test on HCT-15 colon was 101% (inactive) and -35% (active); in the test with HT29 colon, 112% (inactive) and -52.1% (active); in the test with SNB-75 CNS, 94.3% (inactive) and -20.9% (active); in the test on SNB-19 CNS, 98.7% (inactive) and 43.3% (inactive); with U251 CNS, 87.4% (inactive) and 8.32% (active); in the test with PC-3 prostate, 93.7% (inactive) and -64.4% (active). Further, the growth was 101% (inactive) and -89.2% (active) in the test with SK-MEL-5 melanoma; 96.9% (inactive) and -65.1% (active) in the test on UACC-62 melanoma; 104% (inactive) and -92.7% (active) in the test with LOX IMVI melanoma; 107% (inactive) and -52.5% (active) in the test with SK-MEL-28 melanoma; 106% (inactive) and -18.6% (active) in the test on SK-MEL-2 melanoma; 96.9% (inactive) and -65.7% (active) with EKVX NSCLC. For the same compound, the growth was 95.3% (inactive) and -52.9% (active) in the test on SN12C renal; 85.8% (inactive) and -100% (active) with UO-31 renal; 106% (inactive) and -86.8% (active) with TK-10 renal; 92.4% (inactive) and -100% (active) in the test with ACHN renal; 91.2% (inactive) and -73% (active) with CAKI-1 renal; 113% (inactive) and 40% (inactive) with A498 renal. Moreover, the growth is 95.8% (inactive) and 2.99% (active) in the test with CCRF-CEM leukemia; 101% (inactive) and -4.68% (active) in the test with MOLT-4 leukemia.

For `O=C1c2ccccc2C(=O)c2c(NCCNCCO)ccc(NCCNCCO)c21`, the growth is 70.2% (inactive) and 75.4% (inactive) and 72.6% (inactive) in the test on HCT-15 colon; 2.99% (active) and 16.2% (inactive) and 14.9% (inactive) in the test on HT29 colon; -26.9% (active) and -4.55% (active) and -6.89% (active) with SNB-75 CNS; -11% (active) and 14.5% (inactive) and 7.49% (active) in the test with SNB-19 CNS; -4.94% (active) and 5.29% (active) in the test with U251 CNS; -58.4% (active) and 36.2% (inactive) and 20.3% (inactive) in the test with PC-3 prostate. Also, the growth with SK-MEL-5 melanoma is -50.5% (active) and 7.59% (active) and 3.46% (active); in the test with UACC-62 melanoma, -73.4% (active) and 10.3% (inactive) and 6.9% (active); with LOX IMVI melanoma, -35.6% (active) and 0.446% (active) and 1.46% (active); with SK-MEL-28 melanoma it was -36.8% (active) and 31.2% (inactive) and 16.9% (inactive); in the test with SK-MEL-2 melanoma, -75.2% (active) and -0.89% (active) and -16.8% (active); in the test on EKVX NSCLC, 38.4% (inactive) and 48.9% (inactive). For the same compound, the growth was -0.766% (active) and 4.9% (active) and 7.36% (active) in the test with SN12C renal; -5.63% (active) and 55.9% (inactive) and 44.7% (inactive) with UO-31 renal; 21.8% (inactive) and 54.6% (inactive) and 38.8% (inactive) in the test with TK-10 renal; 17.9% (inactive) and 24.5% (inactive) and 22.7% (inactive) with ACHN renal; 19.8% (inactive) and 50.9% (inactive) and 35.4% (inactive) in the test on CAKI-1 renal; -4.91% (active) and 79.3% (inactive) and 29.9% (inactive) in the test on A498 renal. Also, the growth was 153% (inactive) and 10.2% (inactive) and 1.67% (active) in the test on CCRF-CEM leukemia; 143% (inactive) and -3.2% (active) and -1.56% (active) in the test with MOLT-4 leukemia.

`CC(C)C(=O)Nc1ccc([N+](=O)[O-])c(C(F)(F)F)c1`: the growth with HCT-15 colon is 94% (inactive) and 100% (inactive); with HT29 colon it was 106% (inactive) and 115% (inactive); in the test with SNB-75 CNS, 113% (inactive) and 92% (inactive); in the test with SNB-19 CNS, 96.8% (inactive) and 102% (inactive); with U251 CNS, 98.3% (inactive) and 96.7% (inactive); in the test with PC-3 prostate, 69.5% (inactive) and 100% (inactive). Also, the growth with SK-MEL-5 melanoma is 85.2% (inactive) and 98.4% (inactive); in the test with UACC-62 melanoma, 74.9% (inactive) and 80% (inactive); in the test on LOX IMVI melanoma, 90% (inactive) and 93.2% (inactive); in the test with SK-MEL-28 melanoma, 102% (inactive) and 107% (inactive); in the test on SK-MEL-2 melanoma it was 111% (inactive) and 28.9% (inactive); in the test with EKVX NSCLC, 51.4% (inactive) and 86.1% (inactive). Also, the growth in the test on SN12C renal was 65.3% (inactive) and 88% (inactive); with UO-31 renal it was 76.1% (inactive) and 71.9% (inactive); in the test on TK-10 renal, 94.5% (inactive) and 111% (inactive); in the test with ACHN renal, 98.4% (inactive); in the test with CAKI-1 renal, 69.2% (inactive) and 100% (inactive); in the test on A498 renal, 84.4% (inactive) and 96% (inactive). In addition, the growth was 75.4% (inactive) and 109% (inactive) in the test on CCRF-CEM leukemia; 76.8% (inactive) and 97.8% (inactive) in the test on MOLT-4 leukemia.

With `CC(C)(O)Cn1cc(-c2ccc3nc(OC4CC4)ccc3c2)c2c(N)ncnc21`, the growth with HCT-15 colon is 95.3% (inactive) and 73.8% (inactive); in the test with HT29 colon it was 74% (inactive) and 44.6% (inactive); in the test on SNB-75 CNS, 40.2% (inactive) and 37.9% (inactive); in the test on SNB-19 CNS, 74.8% (inactive) and 64.3% (inactive); with U251 CNS it was 82.1% (inactive) and 50.5% (inactive); in the test with PC-3 prostate it was 56.8% (inactive) and 48.2% (inactive). The growth in the test on SK-MEL-5 melanoma is 84.3% (inactive) and 37.8% (inactive); in the test with UACC-62 melanoma, 48.4% (inactive); in the test on LOX IMVI melanoma, 72.8% (inactive) and 30.4% (inactive); in the test with SK-MEL-28 melanoma it was 101% (inactive) and 71.5% (inactive); with SK-MEL-2 melanoma, 87.8% (inactive); in the test on EKVX NSCLC it was 85.8% (inactive) and 49.3% (inactive). For the same compound, the growth in the test with SN12C renal is 87.9% (inactive) and 38.6% (inactive); in the test on UO-31 renal, 63.7% (inactive) and 19.2% (inactive); in the test on TK-10 renal, 74.2% (inactive) and 55.3% (inactive); in the test on ACHN renal, 86.2% (inactive) and 43.1% (inactive); in the test on CAKI-1 renal, 80.9% (inactive) and 70.1% (inactive); with A498 renal, 64.9% (inactive) and 21% (inactive). For the same compound, the growth was 67.2% (inactive) and 38% (inactive) with CCRF-CEM leukemia; 56.6% (inactive) and 17.4% (inactive) with MOLT-4 leukemia.

For the compound `CN1CCN(c2ccc3nc(-c4c(N)c5c(F)cccc5[nH]c4=O)[nH]c3c2)CC1`, the growth is 30.7% (inactive) and 18.7% (inactive) in the test on HCT-15 colon; 1.59% (active) and 10.3% (inactive) in the test on HT29 colon; 35.3% (inactive) and 28.4% (inactive) with SNB-75 CNS; 53.9% (inactive) and 61.5% (inactive) in the test on SNB-19 CNS; 34.9% (inactive) and 33.5% (inactive) in the test on U251 CNS; 27.2% (inactive) and 38.4% (inactive) with PC-3 prostate. For the same compound, the growth is 11.2% (inactive) and 36.3% (inactive) in the test on SK-MEL-5 melanoma; 46.5% (inactive) and 41% (inactive) in the test on UACC-62 melanoma; -66.4% (active) and 16.4% (inactive) in the test on LOX IMVI melanoma; -5.34% (active) in the test on SK-MEL-28 melanoma; 45.5% (inactive) in the test with SK-MEL-2 melanoma; -82.3% (active) and 54.7% (inactive) in the test with EKVX NSCLC. The growth with SN12C renal was 26.3% (inactive) and 27.6% (inactive); in the test on UO-31 renal, 7.59% (active) and 16% (inactive); in the test on TK-10 renal, 35.1% (inactive) and 45.8% (inactive); with ACHN renal, 17.8% (inactive) and 18% (inactive); with CAKI-1 renal, 14% (inactive) and 20.4% (inactive); in the test on A498 renal it was 29% (inactive) and 14.6% (inactive). Besides, the growth in the test with CCRF-CEM leukemia was 6.23% (active) and 10.7% (inactive); with MOLT-4 leukemia, -8.41% (active) and 1.37% (active).

Turning to `CCCCCCCCCCCCOc1ccccc1C=O`, the growth is 101% (inactive) in the test with HCT-15 colon; 96.7% (inactive) in the test on HT29 colon; 80.6% (inactive) in the test on SNB-75 CNS; 98.4% (inactive) in the test with SNB-19 CNS; 87.4% (inactive) in the test on U251 CNS; 108% (inactive) in the test with PC-3 prostate. The growth is 101% (inactive) with SK-MEL-5 melanoma; 102% (inactive) in the test with UACC-62 melanoma; 90.1% (inactive) with LOX IMVI melanoma; 106% (inactive) in the test on SK-MEL-28 melanoma; 112% (inactive) in the test on SK-MEL-2 melanoma; 97% (inactive) in the test with EKVX NSCLC. For the same compound, the growth was 93.7% (inactive) in the test on SN12C renal; 65.1% (inactive) with UO-31 renal; 118% (inactive) in the test on TK-10 renal; 101% (inactive) in the test with ACHN renal; 84.9% (inactive) in the test on CAKI-1 renal; 116% (inactive) in the test on A498 renal. The growth in the test on CCRF-CEM leukemia was 79.9% (inactive); with MOLT-4 leukemia, 78.3% (inactive).

For `CN1CCN(C2CCN(C(=O)Nc3cc(Oc4ccc(NC(=O)C5(C(=O)Nc6ccc(F)cc6)CC5)c(F)c4)ccn3)CC2)CC1`, the growth is -14.8% (active) and 93.5% (inactive) in the test with HCT-15 colon; -60.3% (active) and 46.5% (inactive) with HT29 colon; -77.5% (active) and 77.2% (inactive) in the test with SNB-75 CNS; 3.95% (active) and 115% (inactive) in the test with SNB-19 CNS; -86.3% (active) and 98.1% (inactive) with U251 CNS; -12.3% (active) and 86.1% (inactive) with PC-3 prostate. Moreover, the growth in the test on SK-MEL-5 melanoma is -98% (active) and 80.1% (inactive); with UACC-62 melanoma it was -78% (active) and 70.7% (inactive); with LOX IMVI melanoma, -88.3% (active) and 93.1% (inactive); in the test on SK-MEL-28 melanoma, -91.6% (active) and 94.3% (inactive); in the test on SK-MEL-2 melanoma, 81.3% (inactive); in the test with EKVX NSCLC it was 3.24% (active) and 99.4% (inactive). The growth is -55.1% (active) and 50.6% (inactive) with SN12C renal; -61.7% (active) and 92.4% (inactive) in the test with UO-31 renal; -47.9% (active) and 98.4% (inactive) in the test on TK-10 renal; -3.96% (active) and 53.5% (inactive) with ACHN renal; -34.8% (active) and 44.8% (inactive) in the test on CAKI-1 renal; -68.6% (active) and 92.8% (inactive) in the test on A498 renal. Moreover, the growth in the test on CCRF-CEM leukemia was 0.274% (active) and 101% (inactive); with MOLT-4 leukemia, -10.9% (active) and 86.6% (inactive).
